“And” between values parts separate entries of the source, which are not always exact repeats. Equal entries are not always repeated. The campaign covered roughly 5,500 compounds. About 2,000 (36%) were called active. Not shown: some 18% with an inconclusive outcome. Cut-off read from the data, not from the text of the source: active = normalized growth mostly below about 0.91 (no sharp cut-off); inconclusive = no clear call, values can overlap the other calls; inactive = mostly above about 0.92. The list shows a part of the results.
Experiment: chemical genetic growth profiling, strain panel (AID 1159580);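 note: tested at 20 µM; growth read once vehicle control cultures reached saturation at 30 °C; 1 = growth at the plate median or of vehicle wells; lower values mean less growth of the strain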
Settings: S. cerevisiae deletion strains, growth OD

Measured: normalized growth

COc1cc2c(cc1OC)C(=O)OC2
inactive: locus YAL013W, strain DEP1, active compounds read low 1 | locus YAL021C, strain ccr4, active compounds read low 0.998 | locus YAL026C, strain drs2, active compounds read low 1.01 | locus YAL030W, strain snc1, active compounds read low 0.981 | locus YBL061C, strain skt5, active compounds read low 0.988 | locus YBR009C, strain hhf1, active compounds read low 0.992 | locus YBR021W, strain FUR4, active compounds read low 0.999 | locus YBR023C, strain chs3, active compounds read low 0.993 | locus YBR171W, strain sec66, active compounds read low 0.998 | locus YBR229C, strain ROT2, active compounds read low 1.01 | locus YBR231C, strain swc5, active compounds read low 0.98 | locus YBR279W, strain paf1, active compounds read low 0.997 | locus YCL011C, strain gbp2, active compounds read low 0.99 | locus YCL016C, strain dcc1, active compounds read low 0.987 | locus YCL029C, strain bik1, active compounds read low 1.01 | locus YCL061C, strain MRC1, active compounds read low 0.999 | locus YCL069W, strain vba3, active compounds read low 1 | locus YCR088W, strain abp1, active compounds read low 0.994 | locus YDL005C, strain med2, active compounds read low 0.988 | locus YDL035C, strain GPR1, active compounds read low 1.02 | locus YDL040C, strain nat1, active compounds read low 0.985 | locus YDL074C, strain BRE1, active compounds read low 0.985 | locus YDL101C, strain DUN1, active compounds read low 1.01 | locus YDL134C, strain PPH21, active compounds read low 0.999 | locus YDL185W, strain tfp1, active compounds read low 1.01 | locus YDL192W, strain arf1, active compounds read low 1 | locus YDR001C, strain nth1, active compounds read low 1.01 | locus YDR069C, strain doa4, active compounds read low 0.994 | locus YDR101C, strain arx1, active compounds read low 0.994 | locus YDR137W, strain rgp1, active compounds read low 0.967 | locus YDR150W, strain NUM1, active compounds read low 1 | locus YDR159W, strain sac3, active compounds read low 1.01 | locus YDR162C, strain NBP2, active compounds read low 0.985 | locus YDR195W, strain ref2 1 | locus YDR297W, strain sur2, active compounds read low 0.998 | locus YDR318W, strain mcm21, active compounds read low 1.02 | locus YDR334W, strain swr1, active compounds read low 0.976 | locus YDR335W, strain msn5, active compounds read low 1 | locus YDR388W, active compounds read low 1.01 | locus YDR392W, strain spt3, active compounds read low 0.997 | locus YDR502C, strain sam2, active compounds read low 0.983 | locus YEL003W, strain gim4, active compounds read low 0.999 | locus YEL037C, strain rad23, active compounds read low 0.994 | locus YEL061C, strain CIN8 (second series), active compounds read low 1.01 | locus YEL061C, strain CIN8, active compounds read low 1 | locus YER015W, strain faa2, active compounds read low 0.988 | locus YER016W, strain bim1, active compounds read low 0.999 | locus YER110C, active compounds read low 1.01 | locus YER111C, strain swi4, active compounds read low 0.996 | locus YER155C, strain BEM2 (second series), active compounds read low 0.992 | locus YER155C, strain BEM2, active compounds read low 1.01 | locus YER167W, strain BCK2, active compounds read low 1.03 | locus YFR010W, strain ubp6, active compounds read low 0.989 | locus YGL078C, strain dbp3, active compounds read low 0.984 | locus YGL086W, strain mad1, active compounds read low 1.03 | locus YGL167C, strain pmr1, active compounds read low 0.984 | locus YGL173C, strain kem1, active compounds read low 0.983 | locus YGL227W, strain vid30, active compounds read low 0.998 | locus YGL240W, strain doc1, active compounds read low 1.03 | locus YGL248W, strain PDE1, active compounds read low 1.01 | locus YGL253W, strain hxk2, active compounds read low 0.993 | locus YGR078C, strain PAC10, active compounds read low 0.987 | locus YGR135W, strain pre9, active compounds read low 0.961 | locus YGR229C, strain SMI1, active compounds read low 0.999 | locus YGR252W, strain gcn5, active compounds read low 1.06 | locus YHR013C, strain ard1, active compounds read low 0.988 | locus YHR027C, strain rpn1, active compounds read low 1 | locus YHR030C, strain SLT2, active compounds read low 1.01 and 0.973 | locus YHR079C, strain IRE1 (second series), active compounds read low 1.01 | locus YHR079C, strain IRE1, active compounds read low 0.984 | locus YHR094C, strain hxt1, active compounds read low 0.999 | locus YHR129C, strain ARP1, active compounds read low 1.01 | locus YHR142W, strain chs7, active compounds read low 0.972 | locus YHR200W, strain rpn10, active compounds read low 1 | locus YIL066C, strain RNR3, active compounds read low 1.02 | locus YIL073C, strain SPO22, active compounds read low 1.06 | locus YIL125W, strain kgd1, active compounds read low 0.99 | locus YIR030C, strain dcg1, active compounds read low 0.999 | locus YJL092W, strain hpr5, active compounds read low 0.999 | locus YJL095W, strain BCK1 (second series), active compounds read low 0.991 | locus YJL095W, strain BCK1, active compounds read low 0.996 and 0.98 | locus YJL115W, strain asf1, active compounds read low 1 | locus YJL129C, strain trk1, active compounds read low 1.03 | locus YJL134W, strain LCB3, active compounds read low 1 | locus YJL154C, strain vps35, active compounds read low 0.988 | locus YJL164C, strain tpk1, active compounds read low 0.996 | locus YJL166W, strain qcr8, active compounds read low 0.981 | locus YJL168C, strain set2, active compounds read low 1.01 | locus YJL187C, strain SWE1 (second series), active compounds read low 1 | locus YJR043C, strain POL32, active compounds read low 1.03 | locus YJR066W, strain TOR1, active compounds read low 0.977
